# Source: PubChem BioAssay (Broad Institute)
# HIV Env fusion – inhibitors of HIV-1 Env-driven cell-cell fusion, primary screen, HeLa-JRFL effector, CEM21 target cells, luciferase; inhibition, % at 12.3 µM; AID 651610, 2012; 360,000 compounds, 1.1% hits;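 active = mean replicate inhibition score of at least 50 and every replicate individually at or above 50; inconclusive = only one of the two criteria met; inactive = mean below 50 and not all replicates reaching 50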;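 note: 0% = plate neutral controls and 100% = maraviroc near 300 nM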
# Wnt act – Wnt/beta-catenin pathway activators, primary screen, cell-based, plate reader, single point | Wnt/beta-catenin reporter cell assay, activator | activation, % at 9.35 µM | 300,000 compounds, 1.2% hits; in the data active = activation above about 30%, passing the limit was not always enough; inconclusive = no clear call, values can overlap the other calls;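 note: 0% = neutral control wells and 100% = positive control wells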
# esBAF inh – Bmi1 luciferase reporter increase in mESCs, primary screen, esBAF inhibitor project, mouse ES cells, Bmi1 luciferase knock-in, single point; 24 h; 100% = twice the neutral-well signal; reporter increase, % at 12.5 µM; 350,000 compounds, 2% hits; AID 602393, 2012; in the data active = activation above about 40%; inconclusive = no clear call, values can overlap the other calls;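 note: 0% = median of the plate's neutral control wells and 100% = double that signal; a rise in the Bmi1 reporter signal indicates esBAF inhibition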
# MITF act – activators of MITF-driven TRPM1 promoter reporter, primary screen, cell-based, SK-MEL-5, luciferase, single point; AID 588334, 2011; activation, % at 12.5 µM; 300,000 compounds, 0.75% hits; SK-MEL-5 TRPM1-promoter luciferase, 24 h; % of positive control, neutral wells = 0;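 active = mean activation of at least 80% with every replicate also reaching 80%; inconclusive = mean reaches 80% but some replicate falls short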;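 note: 0% = neutral control wells and 100% = parthenolide positive control wells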
# miR122 inh – miR-122 Renilla sensor signal increase in Huh7, primary screen, miR-122 inhibitor project, cell-based, single point, plate reader. Huh7 miR-122 Renilla luciferase sensor, 48 h; neutral wells = 0, positive control = 100. 340,000 compounds, 0.3% hits. AID 602342, 2012. activation (reporter increase), % at 12.5 µM;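 active = mean replicate activation score at least 90 and every replicate individually at or above 90; inconclusive = only one of the two criteria met; inactive = neither criterion met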;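 note: higher luciferase means less miR-122 activity so hits act as miR-122 inhibitors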
# * marks the source's active call; other numbers are inactive results; ? = inconclusive; nt = no result given; [ ] = remark or other dose. The list is not random: actives were taken first. Their share in the collection is about 3.4%.
SMILES,HIV Env fusion,Wnt act,esBAF inh,MITF act,miR122 inh
CC(C)(C)c1ccc(/C=C/C(=O)Nc2nncs2)cc1,-34,26,26,89*,-14
CCOc1ccc(C=NNc2ccc(S(=O)(=O)Nc3ccccc3C(=O)O)cc2[N+](=O)[O-])cc1,-6,37*,-6,-8,-4
CCOC(=O)c1c(C=O)c2sc(C)cc2n1C,-19,44*,6,24,0
C[C@H]1CN([C@@H](C)CO)C(=O)c2cc(NC(=O)Nc3ccccc3)ccc2O[C@H]1CN(C)S(=O)(=O)c1cccs1,32[16.7 µM],nt,-3,nt,4[16.7 µM]
CCOC(=O)c1sc(=NC(=O)c2ccc(F)cc2)n(C)c1C,-46,?,27,58,8
NC(=O)c1ccc(NC(=O)Nc2ccc3c(c2)OCO3)cc1,-15,16,11,28,-6
CCCCCCCCCCCCCCCC(=O)OCC1OC(n2ccc(N)nc2=O)C(O)C1O (centres undefined),75*,-4,nt,nt,2
O=C(c1cc2ccccc2o1)N1CCN(C/C=C/c2ccccc2)CC1,3,5,-1,0,nt
CCOc1ccc(N2C(=O)Nc3ccccc3C2(O)C(=O)NCc2ccc3c(c2)OCO3)cc1 (centres undefined),-43,2,-1,nt,171*
CCOc1ccc2nc(NC(=O)CCn3cccc3)sc2c1,-32,-2,20,nt,5
O=C(C[C@H]1CC[C@H](NC(=O)c2ccncc2)[C@H](CO)O1)NCC1CCCCC1,-7[16.7 µM],nt,3,nt,9[16.7 µM]
Cc1ccc(C(=O)Nc2cnc3ccccc3c2)cc1,94*,-24,nt,-84,5
CN1CCN(C(=S)c2ccc(-c3cc(Cl)ccc3Cl)o2)CC1,-9,1,nt,5,nt
COCC#Cc1ccc2c(c1)O[C@@H](CN(C)CC1CCOCC1)[C@H](C)CN([C@H](C)CO)S2(=O)=O,7[16.7 µM],nt,-1,nt,-5[16.7 µM]
Cc1cccc(S(=O)(=O)N2C[C@H](O)COC[C@@H]3O[C@H](CC(=O)NCc4ccncn4)CC[C@H]32)c1,nt,nt,-2,nt,3[16.7 µM]
Cc1noc(C)c1COc1ccccc1C(=O)N(C)CC(=O)Nc1ccc(Cl)c(Cl)c1,-4,0,4,24,nt
Cc1csc(NC(=O)c2ccc(Br)s2)n1,-76,23,57*,22,-2
COc1ccc(S(=O)(=O)N(C)C[C@H]2OCCCC[C@H](C)Oc3ccc(NS(=O)(=O)c4cccs4)cc3C(=O)N([C@H](C)CO)C[C@@H]2C)cc1,-44[16.7 µM],nt,0,nt,-2[16.7 µM]
C(=C\c1ccccn1)/c1ccncc1,-28,4,32,25,5
COCCNC(=O)c1cc2cc3ccc(OC)cc3nc2o1,-13,24,30,52,-3
Cc1ccc(CONC(=O)c2ccc(Cl)cc2)cc1,nt,34*,28,67,7
O=C(CC1CC1)N1CC[C@H]2[C@H](CO)Nc3ccc(-c4ccccc4)cc3[C@H]21,nt,nt,2,nt,1[16.7 µM]
Cn1c2ccccc2c2ncn(CCCN3CCOCC3)c(=O)c21,-34,nt,nt,-3,-1
CC(C)NC(=O)Nc1cccc2c1O[C@H](CN(C)C(=O)Nc1ccc3c(c1)OCO3)[C@@H](C)CN([C@H](C)CO)C2=O,nt,nt,0,nt,-3[16.7 µM]
c1cc(-c2cc3nc(NCC4CC4)ccn3n2)ccc1OCCN1CCOCC1,-29,4,46*,nt,nt
SMILES,HIV Env fusion,Wnt act,esBAF inh,MITF act,miR122 inh
C[C@H](CO)N1C[C@H](C)[C@@H](CN(C)C(=O)C2CC2)Oc2cc(-c3ccccc3F)ccc2S1(=O)=O,37[16.7 µM],nt,0,nt,27[16.7 µM]
COc1ccccc1C(=O)Nc1ccc2c(c1)C(=O)N(C)C[C@H](OC)[C@H](C)CN(CC1CC1)[C@H](C)CO2,-17[16.7 µM],nt,7,nt,nt
COC(=O)c1cccc(NC(=O)Nc2ccc(Cl)c(Cl)c2)c1,nt,-2,71*,3,-2
Cc1ccc(S(=O)(=O)Nc2ccc3c(c2)C(=O)N([C@H](C)CO)C[C@@H](C)[C@H](CN(C)C(=O)C2CCCCC2)OCCCC[C@H](C)O3)cc1,15[16.7 µM],nt,-1,nt,-10[16.7 µM]
Nc1ccc2nn(-c3ccccc3)nc2c1,-25,12,57*,1,6
COc1ccc(/C=C/c2cc(O)cc(OC3OC(CO)C(O)C(O)C3O)c2)cc1 (centres undefined),-169,49*,-34,117*,-1
C[C@@H]1CN([C@@H](C)CO)S(=O)(=O)c2ccc(C#CC3CCCC3)cc2O[C@@H]1CN(C)Cc1cncnc1,-16[16.7 µM],nt,7,nt,-6[16.7 µM]
Nc1nc(Nc2cccc(Cl)c2)nc(NCc2ccco2)c1[N+](=O)[O-],76*,16,nt,18,nt
Cc1ccc(C)c(NC(=O)c2cc3ccccc3o2)c1,-50,3,74*,nt,5
CC(C)OC(=O)c1cc2ccccc2[nH]1,8,9,66*,49,-1
Cc1ccc(C)c(OCc2cc(C(=O)N3CC[C@H](O)C3)no2)c1,-47,37*,47*,132*,6
C[C@@H]1CN([C@@H](C)CO)C(=O)Cc2cc(NC(=O)Nc3ccc(C(F)(F)F)cc3)ccc2O[C@H]1CN(C)C,nt,nt,-2,nt,-3[16.7 µM]
CC1CC1C(=O)OCc1cc(=O)n2cc(Br)ccc2n1 (centres undefined),-34,41*,47*,80,3
Cc1cc(N)n(-c2nc3ccccc3s2)n1,-137,24,nt,46,nt
CC(C)CC(NC(=O)OC(C)(C)C)c1cn([C@@H](CCCCNC(=O)OC(C)(C)C)C(=O)N2CCN(C(=O)OC(C)(C)C)CC2)nn1 (some centres undefined),32,-6,nt,-13,-6
COCC(=O)N[C@@H]1CC[C@H](CC(=O)NCc2ccccc2OC)O[C@@H]1CO,-24[16.7 µM],nt,-2,nt,nt
CC(C)c1ccc2nc(N)sc2c1,-47,11,-5,92*,-11
CC(=O)Nc1nc2ccc(Br)cc2s1,-15,nt,62*,24,nt
CN(C)c1cccc(C(=O)Nc2nc3ccccc3[nH]2)c1,-85,-5,-44,10,-3
CC(C)NC(=O)NCC[C@H]1CC[C@H](NS(=O)(=O)c2ccc(-c3ccccc3)cc2)[C@H](CO)O1,-3[16.7 µM],nt,7,nt,nt
C[C@H](CO)N1C[C@H](C)[C@H](CN(C)Cc2ccc3c(c2)OCO3)OCCCC[C@H](C)Oc2ccc(NS(C)(=O)=O)cc2C1=O,-19[16.7 µM],nt,-10,nt,1[16.7 µM]
CCN(CC)c1cc(C)c(C#N)c2nc3ccccc3n12,10,36*,-5,-3,7
NNc1nc2c(-c3ccc(Cl)cc3)nnn2c2ccccc12,-73,0,nt,43,29
O=C(COc1ccc(Cl)cc1Cl)N1CCCCCC1,-227,nt,48*,nt,1
COc1ccc(/C=C2\SC(=S)N(CC(=O)OCC(=O)Nc3cc(Cl)cc(Cl)c3)C2=O)cc1,-9,38*,nt,5,nt
CS(=O)(=O)Nc1ccc2c(c1)[C@H]1C[C@H](CC(=O)NC3CCCCC3)O[C@@H](CO)[C@H]1O2,-4[16.7 µM],nt,2,nt,9[16.7 µM]
